Assay results reported in PubChem BioAssay (NCI).
About 83,000 compounds went through this panel and 20% of them were active in at least one assay; those are over-represented in the sample as a whole.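 A percent growth of 40 corresponds to 60% growth inhibition; 0 means no net growth; -100 means all cells died. Active threshold: below 10.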 The source made the active and inactive calls.

Key:
Assay in all cases: NCI-60 one-dose screen, 48 h (100 = growth as untreated, 0 = no growth, -100 = all killed)
Conditions in all cases: 10 µM unless noted
SR leukemia = system: SR leukemia
RPMI-8226 leukemia = system: RPMI-8226 leukemia
OVCAR-8 ovarian = system: OVCAR-8 ovarian
OVCAR-5 ovarian = system: OVCAR-5 ovarian
OVCAR-4 ovarian = system: OVCAR-4 ovarian
SK-OV-3 ovarian = system: SK-OV-3 ovarian
IGROV1 ovarian = system: IGROV1 ovarian
HS 578T breast = system: HS 578T breast
NCI/ADR-RES ovarian = system: NCI/ADR-RES ovarian
T-47D breast = system: T-47D breast
BT-549 breast = system: BT-549 breast
MDA-MB-435 melanoma = system: MDA-MB-435 melanoma
SW-620 colon = system: SW-620 colon
MCF7 breast = system: MCF7 breast
HCT-116 colon = system: HCT-116 colon
HCC-2998 colon = system: HCC-2998 colon
KM12 colon = system: KM12 colon
OVCAR-3 ovarian = system: OVCAR-3 ovarian

Measured: growth

CC(C)(C)c1ccc(-c2nnc(-c3nc4ccccc4nc3Cl)o2)cc1
inactive: SR leukemia 91.3% | RPMI-8226 leukemia 65.9% | OVCAR-8 ovarian 84.2% | OVCAR-5 ovarian 99.1% | OVCAR-4 ovarian 82.2% | SK-OV-3 ovarian 95.9% | IGROV1 ovarian 72.5% | NCI/ADR-RES ovarian 82.5% | BT-549 breast 104% | MDA-MB-435 melanoma 69% | SW-620 colon 66.2% | HCT-116 colon 14.2% | HCC-2998 colon 98.5% | KM12 colon 65.8%
active: HS 578T breast -8.86% | T-47D breast -70.5% | MCF7 breast -65.9%

COc1ccc(-n2c(SCc3nnc(NC(=O)c4ccc(Br)cc4)s3)nc3cc(OC)c(OC)cc3c2=O)cc1
inactive: SR leukemia 101% | RPMI-8226 leukemia 104% | OVCAR-8 ovarian 94.9% | OVCAR-5 ovarian 95.5% | OVCAR-4 ovarian 93.8% | SK-OV-3 ovarian 108% | IGROV1 ovarian 102% | HS 578T breast 99% | NCI/ADR-RES ovarian 78.8% | T-47D breast 112% | BT-549 breast 137% | MDA-MB-435 melanoma 87.5% | SW-620 colon 95.7% | MCF7 breast 85.6% | HCT-116 colon 96.2% | HCC-2998 colon 88.2% | KM12 colon 90.6%

Cc1cc(C)cc(C(=O)Nc2cccc(C#Cc3cccc4[nH]nc(N)c34)c2)c1
inactive: RPMI-8226 leukemia 47.4% | OVCAR-8 ovarian 53.3% | OVCAR-5 ovarian 73.9% | OVCAR-4 ovarian 80.7% | SK-OV-3 ovarian 95.7% | IGROV1 ovarian 64.6% | HS 578T breast 75.7% | NCI/ADR-RES ovarian 59.8% | T-47D breast 39.4% | BT-549 breast 115% | SW-620 colon 38.6% | MCF7 breast 38.1% | HCT-116 colon 43.2% | HCC-2998 colon 57.7% | KM12 colon 12.6%
active: SR leukemia 4.43% | MDA-MB-435 melanoma 2.35%

CCNC(=O)N1CCc2cc(OC)c(OCCc3ccc(OC)nc3)cc2C1c1ccc(C)cc1C (centres undefined)
inactive: OVCAR-8 ovarian 15.5% | OVCAR-5 ovarian 31.4% | OVCAR-4 ovarian 52.5% | SK-OV-3 ovarian 54% | IGROV1 ovarian 17.2% | T-47D breast 61% | MDA-MB-435 melanoma 10% | SW-620 colon 19.6% | MCF7 breast 14% | HCC-2998 colon 13%
active: SR leukemia 7.67% | RPMI-8226 leukemia 9.18% | HS 578T breast -2.81% | NCI/ADR-RES ovarian 7.35% | BT-549 breast -6.5% | HCT-116 colon 8.5% | KM12 colon 9.57%

CC(C)(C)n1nnnc1C(Nc1cccc2c1OCO2)c1cc2cccc3ccc4cccc1c4c32 (centres undefined)
inactive: SR leukemia 82.3% | RPMI-8226 leukemia 55.3% | OVCAR-8 ovarian 90% | OVCAR-5 ovarian 91.9% | OVCAR-4 ovarian 79.2% | SK-OV-3 ovarian 94.5% | IGROV1 ovarian 81.2% | HS 578T breast 88.7% | NCI/ADR-RES ovarian 83.5% | T-47D breast 65.9% | BT-549 breast 130% | MDA-MB-435 melanoma 84.2% | SW-620 colon 88.8% | MCF7 breast 64.9% | HCT-116 colon 63% | HCC-2998 colon 98.7% | KM12 colon 95.4%

CC[C@@H](CO)Nc1ccc2ncc(C#Cc3cncc(C(=O)Nc4ccc(CN5CCN(C)CC5)c(C(F)(F)F)c4)c3)n2n1
inactive: NCI/ADR-RES ovarian 55.1%
active: SR leukemia -24.4% | RPMI-8226 leukemia -34.5% | OVCAR-8 ovarian -57.6% | OVCAR-5 ovarian -14% | OVCAR-4 ovarian -44.1% | SK-OV-3 ovarian -40% | IGROV1 ovarian -25.4% | HS 578T breast -41.5% | T-47D breast -75.8% | BT-549 breast -91.7% | MDA-MB-435 melanoma -88% | SW-620 colon -44.8% | MCF7 breast -69.6% | HCT-116 colon -92.5% | HCC-2998 colon -43.2% | KM12 colon -34.1%

COc1ccc(-c2nc3cc(Cl)c(Cl)cc3n2CC(=O)N=Nc2c(O)[nH]c3ccc(OC)cc23)cc1
inactive: SR leukemia 60.6% | RPMI-8226 leukemia 55.1% | OVCAR-8 ovarian 74.5% | OVCAR-5 ovarian 49.7% | OVCAR-4 ovarian 40.4% | SK-OV-3 ovarian 86.2% | IGROV1 ovarian 29.5% | HS 578T breast 47.7% | NCI/ADR-RES ovarian 30.9% | T-47D breast 37.2% | MDA-MB-435 melanoma 56.4% | SW-620 colon 61.4% | MCF7 breast 67.6% | HCT-116 colon 39.7% | HCC-2998 colon 52.8% | KM12 colon 71.3%
active: BT-549 breast -6.95%

Cc1cc(-c2ccc(Cl)cc2)n(Cc2nnc(SCC(=O)Nc3ccc(S(N)(=O)=O)cc3)n2-c2ccc([N+](=O)[O-])cc2)n1
inactive: SR leukemia 72.5% | RPMI-8226 leukemia 64.3% | OVCAR-8 ovarian 88.7% | OVCAR-5 ovarian 98.5% | OVCAR-4 ovarian 86.5% | SK-OV-3 ovarian 112% | IGROV1 ovarian 96.9% | HS 578T breast 96.7% | NCI/ADR-RES ovarian 84.3% | T-47D breast 70.3% | BT-549 breast 116% | MDA-MB-435 melanoma 87.4% | SW-620 colon 84.5% | MCF7 breast 58% | HCT-116 colon 60.9% | HCC-2998 colon 97.8% | KM12 colon 79.6%

COc1cc2oc(-c3cccc(C(=O)N[C@@H](CC(C)C)C(=O)OC(C)(C)C)c3)cc(=O)c2c(OC)c1OC
inactive: SR leukemia 42.1% | RPMI-8226 leukemia 37.4% | OVCAR-8 ovarian 49.3% | OVCAR-5 ovarian 93% | OVCAR-4 ovarian 69.6% | SK-OV-3 ovarian 111% | IGROV1 ovarian 71.5% | HS 578T breast 56.9% | NCI/ADR-RES ovarian 49% | T-47D breast 52.7% | BT-549 breast 67.5% | MDA-MB-435 melanoma 90% | SW-620 colon 83.4% | MCF7 breast 69.9% | HCT-116 colon 62.5% | HCC-2998 colon 84% | KM12 colon 59.8%

CCNC(=O)N1CCc2cc(OC)c(OCCc3ccc(OC)c(N)c3)cc2C1c1ccc(C)cc1C (centres undefined)
active: BT-549 breast -10.9% | HCT-116 colon 9.82%
inactive: SR leukemia 15.3% | RPMI-8226 leukemia 20.1% | OVCAR-8 ovarian 24.4% | OVCAR-5 ovarian 33.5% | OVCAR-4 ovarian 57.6% | SK-OV-3 ovarian 52.8% | IGROV1 ovarian 21.4% | HS 578T breast 11.7% | NCI/ADR-RES ovarian 17.9% | T-47D breast 65.8% | MDA-MB-435 melanoma 13.4% | SW-620 colon 23.2% | MCF7 breast 17.2% | HCC-2998 colon 20.6% | KM12 colon 12.5%

CC(=O)c1cc(C(=O)N2c3ccccc3Sc3ccccc32)n2ccc3ccccc3c12
active: MDA-MB-435 melanoma 0.748%
inactive: SR leukemia 16.6% | RPMI-8226 leukemia 50.3% | OVCAR-8 ovarian 32.7% | OVCAR-5 ovarian 69.7% | OVCAR-4 ovarian 73.6% | SK-OV-3 ovarian 48.7% | IGROV1 ovarian 49.9% | HS 578T breast 16% | NCI/ADR-RES ovarian 13.4% | T-47D breast 27.5% | BT-549 breast 37% | SW-620 colon 26.3% | MCF7 breast 17.8% | HCT-116 colon 24.4% | HCC-2998 colon 74.9% | KM12 colon 31.7%

Cc1ccc(-c2cc3nc(C(Cl)Cl)nc(C)n3n2)cc1
inactive: SR leukemia 113% | RPMI-8226 leukemia 94.6% | OVCAR-8 ovarian 102% | OVCAR-4 ovarian 118% | SK-OV-3 ovarian 84.2% | IGROV1 ovarian 72.2% | OVCAR-3 ovarian 104% | HS 578T breast 107% | NCI/ADR-RES ovarian 110% | T-47D breast 94.6% | BT-549 breast 115% | MDA-MB-435 melanoma 110% | SW-620 colon 107% | MCF7 breast 88.3% | HCT-116 colon 108% | HCC-2998 colon 115% | KM12 colon 99.1%

CNC(=O)c1cc(Oc2ccc3nc(NC(=O)c4ccc(N5CCOCC5)c(C(F)(F)F)c4)sc3c2)ccn1
inactive: SR leukemia 53.2% | RPMI-8226 leukemia 47.5% | OVCAR-8 ovarian 56.2% | OVCAR-5 ovarian 99% | OVCAR-4 ovarian 61.5% | SK-OV-3 ovarian 102% | IGROV1 ovarian 88.7% | HS 578T breast 69.6% | NCI/ADR-RES ovarian 70% | T-47D breast 86.1% | BT-549 breast 94% | MDA-MB-435 melanoma 88.4% | SW-620 colon 114% | MCF7 breast 70% | HCT-116 colon 60.2% | HCC-2998 colon 96.3% | KM12 colon 56.7%

O=c1c2ccccc2nc(COc2ccccc2)n1NS(=O)(=O)c1ccc(Cl)cc1
active: MDA-MB-435 melanoma 5.47%
inactive: SR leukemia 57.6% | RPMI-8226 leukemia 95.6% | OVCAR-8 ovarian 92% | OVCAR-5 ovarian 91.2% | OVCAR-4 ovarian 95.2% | IGROV1 ovarian 61.7% | OVCAR-3 ovarian 103% | HS 578T breast 75% | NCI/ADR-RES ovarian 73% | T-47D breast 74.8% | BT-549 breast 106% | SW-620 colon 64.1% | MCF7 breast 41.9% | HCT-116 colon 83.6% | HCC-2998 colon 77.6% | KM12 colon 55.2%

O=C(c1ccc(O)c(C(=O)N2Cc3ccc(OCCC[P+](c4ccccc4)(c4ccccc4)c4ccccc4)cc3C2)c1)N1Cc2cccc(F)c2C1
inactive: SR leukemia 54.5% | RPMI-8226 leukemia 31.8% | OVCAR-8 ovarian 77.5% | OVCAR-5 ovarian 102% | OVCAR-4 ovarian 91.4% | SK-OV-3 ovarian 114% | IGROV1 ovarian 43.8% | HS 578T breast 72.4% | NCI/ADR-RES ovarian 108% | T-47D breast 38.7% | BT-549 breast 65.9% | MDA-MB-435 melanoma 57.1% | SW-620 colon 76.2% | MCF7 breast 51.9% | HCT-116 colon 96.9% | HCC-2998 colon 68.4% | KM12 colon 57.8%

NC(N)=Nc1ccc(Oc2cccc(NC(N)=Nc3ccc(Br)c(C(F)(F)F)c3)c2)cc1
inactive: RPMI-8226 leukemia 45.5% | OVCAR-8 ovarian 65.5% | OVCAR-4 ovarian 58.9% | SK-OV-3 ovarian 57% | OVCAR-3 ovarian 23.5% | HS 578T breast 34% | NCI/ADR-RES ovarian 96.8% | T-47D breast 55.5% | BT-549 breast 45.9% | MDA-MB-435 melanoma 57.5% | SW-620 colon 53.4% | MCF7 breast 32.2% | HCT-116 colon 42.9% | HCC-2998 colon 50.8% | KM12 colon 20.4%
active: SR leukemia 4.94% | IGROV1 ovarian -16.6%

CCCn1cnc2c(c1=N)C(c1ccc(OC)cc1)c1sc3c(CC)cccc3c1O2 (centres undefined)
inactive: OVCAR-8 ovarian 26.9% | OVCAR-4 ovarian 71.8% | SK-OV-3 ovarian 42.3% | IGROV1 ovarian 31.9% | HS 578T breast 18.3% | T-47D breast 27.9% | BT-549 breast 33.3% | SW-620 colon 28.4% | MCF7 breast 18.4% | HCC-2998 colon 19.2% | KM12 colon 16.8%
active: SR leukemia 8.89% | RPMI-8226 leukemia -8.82% | OVCAR-3 ovarian 6% | NCI/ADR-RES ovarian 7.77% | MDA-MB-435 melanoma -44.5% | HCT-116 colon 9.7%
